SNCA expr inhib – SNCA gene expression inhibition. HEK-293 SNCA-luciferase knock-in, luminescence, 24 h. 0.17% of 140,000 active. Potency, µM (top dose mostly 57.2 µM), for inactives: at the top dose activity change, negative = inhibition, most hits filed as inhibitors;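 also: potency is read from the fitted curve at half-maximal effect; plate controls were DMSO cells for no effect and cell-free wells for full effect; nearly all actives have a fitted effect of over 45% in size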
HEK293 viab – cell viability loss counter-screen. 0.12% of 150,000 active. HEK-293-SNCA-luc viability, GF-AFC fluorescence, 24 h. Potency, µM (series often up to 57.1 µM), inactives show at the highest dose activity change, negative = cytotoxicity, usual class: cytotoxic;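 also: potency is read from the fitted curve at half-maximal effect; 0% = DMSO-treated cells and -100% = medium-only wells without cells; nearly all actives have a fitted effect of over 30% in size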
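Cytotoxicity counterscreen: after 24 h compound treatment of genome-edited SNCA-luciferase HEK-293 cells, live-cell protease substrate GF-AFC read by fluorescence after 30 min; activity scaled between DMSO (0%) and medium-only (-100%), curves Hill-fitted.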
KDM5B inhibitor – KDM5B demethylase inhibition; Q9UGL1; KDM5B demethylase, FDH-coupled NADH fluorescence (FDH is formaldehyde dehydrogenase); Potency, µM (series often up to 57.7 µM), hits mostly inhibitors; 2.6% of 220,000 active; AID 1347165; also: potency is read from the fitted curve at half-maximal effect; 0% is about no effect; nearly all actives have a fitted effect of over 70% in size
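Here, H3K4me3 peptide (12.5 µM in substrate mix) is demethylated by KDM5BΔAP, 200 nM final, after 10 min compound exposure. Formaldehyde product is coupled through FDH (0.25 U/mL in mix) to NADH fluorescence; 30-min ΔRFU feeds dose-response curves.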
IP6K1 inh – inhibitors of human IP6K1 | IP6K1 kinase, ADP-Glo luminescence, 2 h; stronger effect = lower value | activity change, % (series mostly up to about 58 µM) | 0.81% of 140,000 active; in the data active = activity change below about -25%; also: % is scaled to controls: 0 for no effect and ±100 for the full control effect
Target sequence (Q92551 whole entry, looked up): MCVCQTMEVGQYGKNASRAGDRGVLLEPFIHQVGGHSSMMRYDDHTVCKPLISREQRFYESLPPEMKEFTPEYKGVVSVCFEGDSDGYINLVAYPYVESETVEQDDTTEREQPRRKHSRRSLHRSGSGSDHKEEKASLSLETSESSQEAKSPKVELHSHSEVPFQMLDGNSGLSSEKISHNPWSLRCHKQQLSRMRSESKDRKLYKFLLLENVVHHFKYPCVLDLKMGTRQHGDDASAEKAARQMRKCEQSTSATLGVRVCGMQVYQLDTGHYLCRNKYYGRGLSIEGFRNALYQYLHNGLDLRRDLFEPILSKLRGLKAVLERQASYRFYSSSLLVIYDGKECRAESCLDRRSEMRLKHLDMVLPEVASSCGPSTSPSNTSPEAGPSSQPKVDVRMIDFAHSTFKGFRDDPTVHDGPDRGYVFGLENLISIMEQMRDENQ
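ADP-Glo luminescence measures ADP made by human IP6K1 during a 2 h RT reaction with ATP/IP6 (mix at 1.3 mM/130 uM); top library doses 57.5 and 19.1 uM final.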
IP6K1 inh cnf – confirmation of human IP6K1 inhibitors; recombinant IP6K1 kinase, ADP-Glo luminescence, 2 h; AID 1645852; Potency, µM (highest dose often 49 µM), inactives show at the highest dose activity change, negative = inhibition, most hits filed as inhibitors; 13% of 1,200 active; shares compounds with IP6K1 inh; also: potency is read from the fitted curve at half-maximal effect; % is scaled to controls: 0 for no effect and ±100 for the full control effect; nearly all actives have a fitted effect of over 65% in size
* marks the source's active call; other numbers are inactive results; i = inactive; ? = inconclusive; . = no result given; ! = not active in a repeat; [ ] = another dose, or the depositor's remark. In the library only some 2.9% were active in any assay of this set; here they are far more common. Unless noted, calls follow the shape of the dose curve; as a rule, active = well fitted curve in the direction sought with a large enough effect; inconclusive = small, poorly fitted or top-dose-only effect, or another doubt; inactive = no such curve, though single readings can be large; an effect the other way counts as inactive or inconclusive.

SMILES | SNCA expr inhib | HEK293 viab | KDM5B inhibitor | IP6K1 inh | IP6K1 inh cnf
COC(=O)c1cc(C)nc2c1c(=O)n(Cc1nc(-c3cccc(OC)c3OC)oc1C)c(=O)n2C | . | . | i | . | .
CCc1ccc(CNC(=O)C2CCCN(S(=O)(=O)c3ccc4c(ccn4C)c3)C2)cc1 (centres undefined) | -23% | 4% | i | -26* | -4%
Cc1cc(C)cc(NS(=O)(=O)c2ccc3[nH]cc(C(=O)N(C)Cc4ccccc4)c(=O)c3c2)c1 | ? | -10% | ? | -26* | -2%
Cc1ccc2c(c1)C(c1ccc(F)cc1)N(C(=O)c1cccc(C(F)(F)F)c1)CC(=O)N2 (centres undefined) | ? | -28% | i | -26* | ?
COc1ccc(C(=O)Nc2ccc(NC(=O)c3cccs3)cc2)cc1OC | -1% | ? | ? | -56* | 0%
COc1ccc(-c2nc3cc(C)ccc3cc2CN2CCC[C@@H]2CO)cc1OC | -9% | 0% | ? | 17 | .
COc1cccc(-c2ccc(C(=O)NCCN[S+](=O)([O-])c3cccc(C(F)(F)F)c3)cc2)c1 | . | . | . | 2 | .
Cc1ccc(Sc2c(C)nn(C(=O)COc3ccccc3)c2C)cc1 | ? | -7% | ? | -36* | ?
Cn1nccc1C(=O)N1CCC(Oc2ccc(-c3noc(-c4ccccc4)n3)cc2)C1 (centres undefined) | 49% | -24% | . | 25 | .
N#Cc1nc(-c2ccc(S(=O)(=O)N3CCOCC3)cc2)oc1NCCCn1ccnc1 | . | . | i | . | .
O=C(c1ccc(-c2ncc3cnc(-c4cccc(F)c4)cn23)cc1)N1CC(O)C1 | 17%[87.6 µM] | 3%[87.6 µM] | ? | -29* | -14%
Cc1cc(C)cc(N(CC(=O)Nc2ccc(C)cc2Cl)S(=O)(=O)c2c(C)[nH]c(=O)[nH]c2=O)c1 | -35% | -5% | i | -27* | 25%
Cc1ccc(-c2cc3nccc(-c4cc([N+](=O)[O-])ccc4O)n3n2)cc1 | ? | ? | ? | -25* | ?
CN(C)c1ccc2nc3ccc(=[N+](C)C)cc-3sc2c1 | 56%[25.6 µM] | ? | . | -30* | 15µM*
CCC(=O)N1CCc2cc(Br)cc(S(=O)(=O)N(CC)Cc3ccccc3)c21 | -5% | 1% | i | -27* | 38%
O=C(CCc1ccccc1)N(Cc1cccnc1)c1nc2ccc(F)cc2s1 | 8% | -3% | i | -15 | .
CS(=O)(=O)N1CCCCC1C(=O)NC1CCCCCCC1 (centres undefined) | . | . | i | . | .
CCOC(=O)c1ccc(NC(=O)c2csc3c2CCCC3)cc1 | 91% | 0% | ? | -33* | ?
COCc1ccc2c(c1)c(OC(C)(C)C(=O)NCCN1CCOCC1)nn2Cc1cccnc1 | 7% | 1% | i | -5 | .
COc1ccccc1CC(=O)NCc1nnc2cc(-c3nc(C)no3)ccn12 | 16% | -3% | ? | 15 | .
Cc1cccc2sc(N(CCN(C)C)C(=O)c3ccc4c(c3)OCCO4)nc12 | -9% | 6% | ? | -35* | 13%
CCc1noc(Cc2c(C)nn(-c3ccccc3)c2C)n1 | 29% | 0% | i | -28* | -15%
CCOc1ccc(C2Cn3nnc(-c4nc(-c5ccsc5)no4)c3CO2)cc1 (centres undefined) | 31% | -1% | 25µM* | -27* | -14%
Cc1cn2nc(C(=O)NCc3ccc(F)cc3F)cc2c(N2CCCC2)n1 | ? | -12% | i | -9 | .
Cc1ccc(C2=Nc3ccccc3NC(c3ccncc3)=N2)cc1 | -15% | -19% | i | -30* | 9%
SMILES | SNCA expr inhib | HEK293 viab | KDM5B inhibitor | IP6K1 inh | IP6K1 inh cnf
Cn1nc(-c2ccc(C(F)(F)F)cc2)nc2c(=O)n(C)c(=O)nc1-2 | . | ? | . | -41* | ?
CC(C)Cn1c(=O)c2ccccc2n2c(CCC(=O)NCc3ccc(Cl)cc3)nnc12 | 6% | 2% | ? | -28* | -3%
COc1ccccc1CNC(=O)c1ccc2c(c1)nc(C)n2-c1cccc(C)c1 | 1% | -22% | i | -26* | -15%
Cc1cc(C)c2oc(C(=O)Nc3ccc(S(=O)(=O)N4CCCCC4)cc3)cc(=O)c2c1 | ? | 6% | i | -26* | 1%
C=C1c2cccc(O)c2C(O)=C2C(=O)[C@]3(O)C(O)=C(C(N)=O)C(=O)[C@@H](N(C)C)[C@@H]3[C@@H](O)[C@H]12 | -15%[25.6 µM] | -22%[23.9 µM] | . | -37* | -13%
Cc1ccc(-c2nn(CC(=O)O)c(=O)c3ccccc23)cc1 | . | . | i | . | .
COc1ccc(CNC(=O)C2CCCN(S(=O)(=O)c3cc(-c4noc(C)n4)ccc3C)C2)cc1 (centres undefined) | . | . | i | . | .
COc1cccc(CNC(=O)c2nn(C)c3c2CSc2ccccc2-3)c1 | -4% | -1% | ? | -32* | ?
Cn1nc(C2CCNC2)c2c(C(=O)NCC(F)(F)F)cc(C3CC3)nc21 (centres undefined) | 3% | 10% | ? | 15 | .
COc1cccc(C(=O)N2CC(=O)Nc3ccc(C)cc3C2c2ccc(F)cc2)c1OC (centres undefined) | 1% | -19% | i | -25* | -14%
Cc1ccnc(NC(=O)C2CCN(C(=O)C3CC3)CC2)c1 | . | . | i | . | .
O=C(CSc1nc2c(cnn2-c2ccc(F)cc2)c(=O)[nH]1)Nc1ccc(Br)cc1 | 4% | -2% | i | -28* | -1%
CC(C)(Oc1nn(CCN2CCOCC2)c2ccccc12)C(=O)NCCc1ccccc1 | ? | -12%[87.6 µM] | i | 9 | .
O=C(Cc1c[nH]c2ncc(-c3ccccc3C(F)(F)F)cc12)N1CCOCC1 | 5%[87.6 µM] | -8%[87.6 µM] | ? | -7 | .
CN1CCN(c2ccc3nnc(CCC(=O)NCC4CCN(Cc5ccc(F)cc5)CC4)n3n2)CC1 | . | . | i | . | .
COC(=O)CSc1nc2c(cnn2-c2ccc(F)cc2)c(=O)[nH]1 | 5% | -6% | i | -32* | ?
Cc1onc(-c2ccccc2)c1C(=O)Nc1ccc(NC(=O)c2c(-c3ccccc3)noc2C)cc1 | . | . | i | . | .
N#Cc1ccc(-c2ccc(OCC(=O)c3ccc4c(c3)OCCCO4)cc2)cc1 | . | . | i | . | .
Cc1cc(C)c2oc(-c3ccc(C)c(NC(=O)/C=C/c4ccco4)c3)nc2c1 | 33% | -4% | ? | -36* | ?
CC1(C)CNC(=O)c2nc(CCSCc3ccco3)[nH]c2C1 | -16% | -5% | i | -5 | .
O=C(NCc1cccc(C(F)(F)F)c1)c1ccc2nnc(Cc3ccco3)n2c1 | -6% | -6% | . | -30* | ?
Cc1ccc(NC(=O)c2cnn3c(C(F)F)cc(-c4ccccc4)nc23)c(C)c1 | 0% | 5% | i | -50* | -19%
COc1ccccc1N1CCCc2ncc(C(=O)NCCc3ccccc3)cc21 | 1%[87.6 µM] | 2%[87.6 µM] | ? | -1 | .
NC(=O)Cc1c[nH]c2ncc(-c3ccc(Cl)cc3)cc12 | 10%[87.6 µM] | -3%[87.6 µM] | 20µM* | -43* | ?
CC(C)c1ccc2oc(=O)cc(CN3CCN(c4ccccc4F)CC3)c2c1 | . | . | i | . | .
CC(C)CNc1ccc2nncn2n1 | -2% | 1% | ? | -3 | .
